The source of these data is the supplement of paper PMC9262897, “Low-cost anti-mycobacterial drug discovery using engineered E. coli” (Nature Communications, 2022).

The structures appear in SMILES notation. Structures can show the parent of a compound that is named as a salt. ± gives the standard deviation of the averaged measurements.

The experiment concerns E. coli TESEC Alr+ wild-type control. In words: growth (OD600 after 10 h); higher = more growth (less inhibition). As to conditions: compound 0.1 mM; raw OD600 reference: median of DMSO wells 0.49, cell-free background 0.052. On the procedure:
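TESEC Mtb Alr E. coli (ΔaraC ΔtolC ΔentC Δalr ΔdadX, arabinose-inducible Mtb Alr) or the Alr+ wild-type control strain, grown in defined M9-fructose medium without D-alanine in 96-well plates with Prestwick library compounds at 0.1 mM and 1% DMSO. Low Alr induction is 0.1 µM arabinose and high induction is 10 mM arabinose.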
As to `CC(C)(C)NCC(O)c1ccc(O)c(CO)c1` (stereo not given) [Salbutamol], the growth came out at 0.528 ± 0.092.
The result for `CC(=O)[C@H]1CC[C@H]2[C@@H]3CC=C4C[C@@H](O)CC[C@]4(C)[C@H]3CC[C@]12C` [Pregnenolone] reads 0.458 ± 0.0056; that for `C=C1c2c(Cl)ccc(O)c2C(O)=C2C(=O)[C@]3(O)C(O)=C(C(N)=O)C(=O)[C@@H](N(C)C)[C@@H]3[C@@H](O)[C@H]12.O=C(O)c1cc(S(=O)(=O)O)ccc1O` [Meclocycline sulfosalicylate], 0.05223 ± 0.00012; that for `Clc1cnccn1` [2-Chloropyrazine], 0.586 ± 0.067.
Under `COc1cc([S+](C)[O-])ccc1-c1nc2cccnc2[nH]1` (stereo not given) [Sulmazole] stands 0.4254 ± 0.0034.
Regarding `N=C(N)NCc1cccc(I)c1` [Iobenguane sulfate], the growth is 0.488 ± 0.019.
For `COc1ccc2c(c1)C(=O)N(CCc1ccc(S(=O)(=O)NC(=O)NC3CCCCC3)cc1)C(=O)C2(C)C` [Gliquidone], the growth was 0.0675 ± 0.001.
Compound `Nc1nc(=O)c2c([nH]1)NC[C@@H](CNc1ccc(C(=O)N[C@@H](CCC(=O)O)C(=O)O)cc1)N2C=O` [Folinic acid calcium salt] came in with a growth of 0.567 ± 0.12.
Consider `CC[C@]12CCCN3CCc4c(n(c5ccccc45)C(=O)C1)[C@@H]32` [Eburnamonine (-)], for which the growth was 0.544 ± 0.059.
The result for `CC(C(=O)O)c1ccc(-c2ccccc2)c(F)c1` (stereo not given) [Flurbiprofen] reads 0.486 ± 0.025; that for `Oc1ccc(OCc2ccccc2)cc1` [Monobenzone], 0.477 ± 0.012; that for `CC[C@@H]1C(=O)OC[C@@H]1Cc1cncn1C` [Pilocarpine nitrate], 0.674 ± 0.05.
The result for `Brc1c(NC2=NCCN2)ccc2nccnc12` [Brimondine L-Tartrate] reads 0.46 ± 0.032; that for `COC(=O)Nc1nc2cc(C(=O)c3cccs3)ccc2[nH]1` [Nocodazole], 0.465 ± 0.044; that for `CN1CCCN(C(c2ccccc2)c2ccc(Cl)cc2)CC1` (stereo not given) [Homochlorcyclizine dihydrochloride], 0.498 ± 0.047.
The result for `C[N+]1(C)CCC(=C(c2ccccc2)c2ccccc2)CC1` [Diphemanil methylsulfate] reads 0.4312 ± 0.0036; that for `CN1CCN(c2c(F)cc3c(=O)c(C(=O)O)cn(CCF)c3c2F)CC1` [Fleroxacin], 0.0565 ± 0.002.
On to `COc1ccc(CC2c3cc(OC)c(OC)cc3CC[N+]2(C)CCC(=O)OCCCCCOC(=O)CC[N+]2(C)CCc3cc(OC)c(OC)cc3C2Cc2ccc(OC)c(OC)c2)cc1OC` (stereo not given) [Atracurium besylate], for which the growth is 0.431 ± 0.027.
Turning to `CC(C)(Sc1cc(C(C)(C)C)c(O)c(C(C)(C)C)c1)Sc1cc(C(C)(C)C)c(O)c(C(C)(C)C)c1` [Probucol], the growth is 0.583 ± 0.039.
With `COc1c(N2CCNC(C)C2)c(F)cc2c(=O)c(C(=O)O)cn(C3CC3)c12` (stereo not given) [Gatifloxacin], the growth came to 0.05293 ± 0.00023.
As to `CCOC1O[C@H]([C@@H](COCc2ccccc2)OCc2ccccc2)[C@H](OCc2ccccc2)[C@H]1O` (stereo not given in full) [Tribenoside], the growth is 0.374 ± 0.015.
For the compound `c1ccc([C@H]2CN3CCSC3=N2)cc1` [Levamisole hydrochloride], the growth is 0.511 ± 0.054.
In turn, `C[N+]1(C)CCC(OC(=O)C(O)(c2ccccc2)C2CCCC2)C1` (stereo not given) [Glycopyrrolate] showed a growth of 0.575 ± 0.12.
The result for `CC(C)NCC(O)c1ccc(O)c(O)c1` (single isomer, unassigned; (+)) [(+)-Isoproterenol (+)-bitartrate salt] reads 0.497 ± 0.044; that for `CCOc1ccc(NC(C)=O)cc1` [Phenacetin], 0.506 ± 0.071.
Under `CC(=O)Nc1ccc(CC(=O)O)cc1` [Actarit] stands 0.574 ± 0.11; under `CNC(=C[N+](=O)[O-])NCCSCc1ccc(CN(C)C)o1` [Ranitidine hydrochloride], 0.485 ± 0.064.
Regarding `Nc1ccc(S(N)(=O)=O)cc1` [Sulfanilamide], the growth is 0.507 ± 0.044.
`CN[C@@H]1[C@H](O)[C@H](NC)[C@H]2O[C@@]3(O)C(=O)C[C@@H](C)O[C@H]3O[C@@H]2[C@H]1O` [Spectinomycin dihydrochloride] gave a growth of 0.228 ± 0.023.
Compound `Cc1c(-c2ccccc2)oc2c(C(=O)OCCN3CCCCC3)cccc2c1=O` [Flavoxate hydrochloride] registered a growth of 0.414 ± 0.023.
Compound `O=C(O)c1ccccc1C(=O)Nc1ccc(S(=O)(=O)Nc2nccs2)cc1` [Phthalylsulfathiazole] displayed a growth of 0.47 ± 0.037.
The result for `COc1ccccc1N1CCN(CCCNc2cc(=O)n(C)c(=O)n2C)CC1` [Urapidil hydrochloride] reads 0.713 ± 0.029; that for `O=P(O)(O)C(Cl)(Cl)P(=O)(O)O` [Clodronate], 0.528 ± 0.084; that for `COc1cccc2c1C(=O)c1c(O)c3c(c(O)c1C2=O)C[C@@](O)(C(=O)CO)C[C@@H]3O[C@H]1C[C@H](N)[C@@H](O)[C@H](C)O1` [Epirubicin hydrochloride], 0.0592 ± 0.0032.
Compound `C[C@]12C[C@H](O)[C@H]3[C@@H](CCC4=CC(=O)CC[C@@]43C)[C@@H]1CC[C@@H]2C(=O)CO` [Corticosterone] came in with a growth of 0.418 ± 0.033.
`Cc1ncc(C[n+]2csc(CCO)c2C)c(N)n1` [Thiamine hydrochloride] came in with a growth of 0.451 ± 0.011.
For `CCCCOC(=O)c1ccc(O)cc1` [Butylparaben], the growth amounted to 0.399 ± 0.014.
Regarding `CC(=O)Nc1ccc(O)cc1` [Acetaminophen], the growth was 0.559 ± 0.083.
Under `Cc1cccc(Nc2ccccc2C(=O)O)c1C` [Mefenamic acid] stands 0.158 ± 0.011.
On to `CC(=O)c1ccc(S(=O)(=O)NC(=O)NC2CCCCC2)cc1` [Acetohexamide], for which the growth amounted to 0.526 ± 0.01.
